The record followed here is article PMC4336329 (PLoS ONE, 2015).

About 14,000 (4.5%) of roughly 310,000 compounds showed an effect of 50% or more. Effects have a minus sign here. This is one part of a sample in which strong results are shown more often than they occur.
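Also: peak tail current of the secondary pulse compared with the same well before compound.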

human ether-à-go-go-related gene (hERG) potassium channel, sequence (Q12809 whole entry, looked up): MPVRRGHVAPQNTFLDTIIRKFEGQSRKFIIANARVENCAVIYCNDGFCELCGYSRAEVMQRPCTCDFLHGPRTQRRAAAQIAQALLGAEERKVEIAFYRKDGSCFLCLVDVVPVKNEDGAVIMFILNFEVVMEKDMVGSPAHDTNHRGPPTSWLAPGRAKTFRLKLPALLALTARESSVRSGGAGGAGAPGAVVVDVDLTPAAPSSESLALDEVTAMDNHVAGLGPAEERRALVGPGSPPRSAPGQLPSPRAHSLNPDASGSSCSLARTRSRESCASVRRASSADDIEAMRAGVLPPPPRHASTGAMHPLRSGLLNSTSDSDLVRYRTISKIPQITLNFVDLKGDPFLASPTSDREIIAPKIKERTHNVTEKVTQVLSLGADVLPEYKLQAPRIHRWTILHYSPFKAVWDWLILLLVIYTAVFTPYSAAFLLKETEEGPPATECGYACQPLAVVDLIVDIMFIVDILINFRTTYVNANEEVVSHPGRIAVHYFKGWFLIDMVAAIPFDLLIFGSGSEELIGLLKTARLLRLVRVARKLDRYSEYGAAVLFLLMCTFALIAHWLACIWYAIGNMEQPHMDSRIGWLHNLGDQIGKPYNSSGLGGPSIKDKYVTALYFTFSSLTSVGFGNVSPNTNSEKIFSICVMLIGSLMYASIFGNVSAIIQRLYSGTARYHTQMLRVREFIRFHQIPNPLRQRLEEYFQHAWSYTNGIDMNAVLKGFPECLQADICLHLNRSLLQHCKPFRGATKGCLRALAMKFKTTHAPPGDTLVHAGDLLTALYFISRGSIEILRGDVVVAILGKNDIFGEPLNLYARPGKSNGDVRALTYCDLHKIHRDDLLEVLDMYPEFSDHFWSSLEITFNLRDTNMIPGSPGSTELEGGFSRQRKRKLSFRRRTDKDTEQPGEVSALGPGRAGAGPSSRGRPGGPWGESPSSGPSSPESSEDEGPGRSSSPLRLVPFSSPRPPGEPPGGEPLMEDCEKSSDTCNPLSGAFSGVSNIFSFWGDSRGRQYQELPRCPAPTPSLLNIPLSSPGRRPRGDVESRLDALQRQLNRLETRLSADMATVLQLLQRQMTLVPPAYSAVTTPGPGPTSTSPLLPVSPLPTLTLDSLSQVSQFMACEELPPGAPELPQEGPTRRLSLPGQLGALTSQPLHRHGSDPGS

The assay concerns the target human ether-à-go-go-related gene (hERG) potassium channel (human, UniProt Q12809). The assay can be described thus: primary screen, population patch clamp on CHO cells stably expressing hERG; higher = less effect of the substance.
Regarding `COc1ccc(S(=O)(=O)N2CCC(C)CC2)cc1N(C)S(=O)(=O)c1ccccc1`, the “hERG current change (%, negative = inhibition) at 10uM” value is given as -2.12%. Regarding `CC(NC(=O)Cn1cc2c(n1)CCCCC2)c1ccccc1` (stereo not drawn), the “hERG current change (%, negative = inhibition) at 10uM” value is 1.69%. The figure for `Clc1cccc(-c2nc(NCCCN3CCOCC3)c3ccccc3n2)c1` is -10.1%. The figure for `C/C(=N\NC(=O)c1ccco1)c1cc2ccccc2o1` is -9.09%. The figure for `CCOC(=O)C1(CC2CCCCO2)CCN(S(=O)(=O)c2ccccc2)CC1` (stereo not drawn) is 9.64%; for `COc1cc(CN2CCc3c([nH]c4ccccc34)C2)cc(OC)c1` it is -55.7%. For `Cc1ccc(N(C(=O)C2CCCO2)C2C=CS(=O)(=O)C2)cc1Cl` (stereo not drawn), the “hERG current change (%, negative = inhibition) at 10uM” value is reported as -4.44%. As to `CCc1ccc(CNC(=O)C2Cc3cc(S(=O)(=O)N4CCCC4)ccc3N2C(C)=O)cc1` (stereo not drawn), the “hERG current change (%, negative = inhibition) at 10uM” value is -25.9%. The figure for `O=c1[nH]c(CN2CCN(Cc3ccc4c(c3)OCO4)CC2)nc2ccccc12` is -58.9%; for `CC1CC(OCC(O)CN2CCCCC2C)CC(C)(C)C1.Cl` (stereo not drawn) it is -25.8%. In the case of `CN(C)CCN(C(=O)CN1C(=O)c2ccccc2C1=O)c1nc2cc3c(cc2s1)OCO3.Cl`, the “hERG current change (%, negative = inhibition) at 10uM” value is recorded as -57%.

As for `Cc1ccc(NC(=O)CSc2nnc(CSc3nc(C)cc(C)n3)n2Cc2ccco2)c(C)c1`, the “hERG current change (%, negative = inhibition) at 10uM” value is -39.5%. Then `CCCN1CCN(C(=O)CCS(=O)(=O)c2cc3c(cc2Cl)NC(=O)CO3)CC1`, with -48%; and `Cc1cccn2c(=O)c(/C=C(\C#N)C(=O)NCc3ccco3)c(N3CCOCC3)nc12`, with -50.9%; and `O=C1N(Cc2cccnc2)C[C@@H]2C[C@@H](c3cccc(C(F)(F)F)c3)N3CCC[C@@]123`, with -10.3%. Regarding `O=C(CN1CCOCC1)Nc1c(Cl)cc(Cl)cc1Cl`, the “hERG current change (%, negative = inhibition) at 10uM” value was determined as -2.17%. The figure for `CN(CCC#N)C(=O)c1cc2c(s1)-c1ccccc1SC2` is -8.88%; for `CN(c1ccc(C(=O)NCCSCc2c(F)cccc2Cl)cc1)S(C)(=O)=O` it is 1.6%.

For the molecule `C=CCNC(=S)N1CCN(c2ncc3c(=O)c(C(=O)O)cn(CC)c3n2)CC1`, the “hERG current change (%, negative = inhibition) at 10uM” value is recorded as 2.8%. As to `Cc1ccc(S(=O)(=O)N2CCN(C(=O)c3ccccn3)CC2)c(C)c1`, the “hERG current change (%, negative = inhibition) at 10uM” value turned out to be 20.1%. The figure for `CC(C)C[C@@H](CO)N1CCN(Cc2ccccc2)CCC1=O` is 6.02%.

In the case of `COc1ccc(-n2cc(CNC3CCC(O)CC3)c(-c3cccc(F)c3)n2)cc1` (stereo not drawn), the “hERG current change (%, negative = inhibition) at 10uM” value is -45.3%. Then `O=C(CN1CCN(S(=O)(=O)c2cc(Cl)ccc2Cl)CC1)Nc1ccc2c(c1)OCCO2`, with -23.2%; and `CC1=C(C(=O)OC2CCC(C)CC2)C(c2ccc(O)c([N+](=O)[O-])c2)NC(=O)N1` (stereo not drawn), with -0.635%.

With `COC(=O)c1cccc(NC(=O)CSc2nnc(COc3ccc(C#N)cc3)n2-c2ccccc2)c1`, the “hERG current change (%, negative = inhibition) at 10uM” value is listed as -73.5%.

`CCc1cc(=O)oc2c(C)c(OCC(=O)NCCCn3ccnc3)ccc12`: the “hERG current change (%, negative = inhibition) at 10uM” value is on record as -45.9%.

As to `OC(COc1ccc2cc(Br)ccc2c1)CN1CCN(c2ccccn2)CC1` (stereo not drawn), the “hERG current change (%, negative = inhibition) at 10uM” value is reported as 1.85%. Then `COc1ccc(/C=C(\NC(=O)c2ccccc2)C(=O)OCC2CCCN3CCCCC23)cc1OC` (stereo not drawn), with -40.7%. On to `COc1ccccc1N1CCN(Cc2c[nH]c3ccccc23)CC1`, for which the “hERG current change (%, negative = inhibition) at 10uM” value is -55.8%. Then `O=C(CSc1ccc2nnc(-c3ccccc3)n2n1)N1CCCc2ccccc21`, with -62.7%. Then `COC(=O)c1ccc(C)c(NC(=O)C(CCSC)NC(=O)c2cc(OC)c(OC)c(OC)c2)c1` (stereo not drawn), with 13.6%; and `COc1ccc(NC(=O)CCCn2c(=O)oc3ccccc32)cc1Cl`, with -12.9%; and `CCOC(=O)c1c(C)[nH]c(C)c1C(=O)CSc1ncccn1`, with -2.23%.

Regarding `O=C(Nc1ncnc2sc3c(c12)CCC3)c1ccco1`, the “hERG current change (%, negative = inhibition) at 10uM” value is -4.5%.

For `CCc1cc(=O)oc2cc(C)cc(OC(C)C(=O)NCCN3CCOCC3)c12` (stereo not drawn), the “hERG current change (%, negative = inhibition) at 10uM” value is listed as 4.16%. With `CCC1=[N+](CC(=O)c2ccc(Br)cc2)CCn2c(C)ccc21.[Br-]`, the “hERG current change (%, negative = inhibition) at 10uM” value is -6.76%.

Turning to `Cc1cc(OC(=O)c2cccs2)ccc1C(C)C`, the “hERG current change (%, negative = inhibition) at 10uM” value is 12.1%.

In the case of `COc1ccc(NC(=O)c2c(C)noc2-c2snnc2C)cc1`, the “hERG current change (%, negative = inhibition) at 10uM” value is -1.51%. Then `CC(=O)c1ccc(NC(=O)C2CCCC2)cc1`, with 10.7%; and `CN1C(CC(=O)Nc2ccc(Br)cc2)c2ccccc2CC1(C)C` (stereo not drawn), with -38.2%; and `CCN(CC)CCNC(=O)COc1ccc(OC)cc1.Cl`, with -9.07%. Then `Cn1ccc(-c2ccccc2)c(C#N)c1=O`, with 3.34%; and `Cl.OC(COc1ccc(Cl)cc1)CN1CCN(c2ccccc2)CC1` (stereo not drawn), with -29.7%; and `CN(CCCNC(=O)CCC(=O)N1CCOc2ccc(Cl)cc21)Cc1ccccc1`, with -64.1%. Regarding `CC1CCCCC1NC(=O)c1nnc(Cc2ccc(Cl)cc2)o1` (stereo not drawn), the “hERG current change (%, negative = inhibition) at 10uM” value is listed as -9.72%. In the case of `Br.CCCn1c(=N)n(CC(=O)O)c2ccccc21`, the “hERG current change (%, negative = inhibition) at 10uM” value came to -5.8%.

`Cc1cccc2cc(CN(CC3CCCO3)C(=S)Nc3ccccc3)c(=O)[nH]c12` (stereo not drawn): the “hERG current change (%, negative = inhibition) at 10uM” value was 2.39%.

Take `Cc1ccccc1S(=O)(=O)Cc1ccc(C(=O)N2CCN(c3ccccc3F)CC2)o1`: the “hERG current change (%, negative = inhibition) at 10uM” value was -40.7%. Then `O=C(NCC1(N2CCOCC2)CCCCC1)c1ccc(Cl)c(S(=O)(=O)NCc2ccco2)c1`, with -52.1%. Then `Cc1ccc(C(=O)OCCc2sc[n+](Cc3ccccc3)c2C)cc1.[Cl-]`, with -70.1%. Then `COc1cccc(CC2(CO)CCN(Cc3cnc(-c4cccc(C)c4)nc3)CC2)c1`, with -19.9%. For the molecule `COc1ccc(C(c2nnnn2C2CCCCC2)N2CCN(c3ccccc3F)CC2)cc1` (stereo not drawn), the “hERG current change (%, negative = inhibition) at 10uM” value is recorded as 12.8%. Then `Br.Cc1ccc(N2Cc3ccccc3C2=N)cc1[N+](=O)[O-]`, with -4.21%; and `CCN1CCN(CC(=O)Nc2ccc(OC(F)(F)F)cc2)CC1.Cl`, with -69.1%.

With `Cn1cc(S(=O)(=O)N2CCOCC2)cc1C(=O)Nc1cccc(Cl)c1`, the “hERG current change (%, negative = inhibition) at 10uM” value was -10.4%.

`COC(=O)Oc1ccc(/C=C/C(=O)OC(C)C)cc1OC(=O)OC`: the “hERG current change (%, negative = inhibition) at 10uM” value was 1.69%. Turning to `CCOc1ccc(NC(=O)CN(C)CC(=O)Nc2cccc(Cl)c2C)cc1OCC`, the “hERG current change (%, negative = inhibition) at 10uM” value worked out at -10.4%. For `COc1ccc(C(=O)NC2CCN(CC(=O)Nc3cccc(OC)c3)CC2)cc1`, the “hERG current change (%, negative = inhibition) at 10uM” value worked out at -25.4%. In the case of `O=C(NC1CCC(O)CC1)c1ccc(-c2ccc([N+](=O)[O-])cc2)o1` (stereo not drawn), the “hERG current change (%, negative = inhibition) at 10uM” value was -76.2%. Consider `COc1ccc(-c2cc(C)nc(SCC(=O)c3cccc([N+](=O)[O-])c3)n2)cc1`, for which the “hERG current change (%, negative = inhibition) at 10uM” value stood at 0.439%. Regarding `CC(C)Nc1oc(-c2cccc3ccccc23)nc1C#N`, the “hERG current change (%, negative = inhibition) at 10uM” value was 2.18%. For the molecule `O=C(CCn1nc(-c2ccc(Cl)cc2)ccc1=O)NCc1ccccn1`, the “hERG current change (%, negative = inhibition) at 10uM” value is -32%. The figure for `O=C(CSCc1c(F)cccc1Cl)Nc1ccccc1C(=O)N1CCOCC1` is 5.4%; for `COCCn1c(SCC(=O)N2CCCCC2)nc2c([nH]c3ccccc32)c1=O` it is -20.5%; for `O=C(c1cc([N+](=O)[O-])cc([N+](=O)[O-])c1)N1CCN(Cc2ccc3c(c2)OCO3)CC1` it is -58.2%. As to `COC(=O)c1cn(S(=O)(=O)c2ccccc2)c2ccccc12`, the “hERG current change (%, negative = inhibition) at 10uM” value is given as 13%. For `CC(C)(C)C(=O)Oc1cccc(Nc2ncnc3ccccc23)c1`, the “hERG current change (%, negative = inhibition) at 10uM” value was 9.76%. Then `Cc1ccc(SCc2cc(=O)c3c(=O)n(-c4ccccc4)[nH]c3[nH]2)cc1`, with 7.34%; and `COc1ccc2[nH]cc(C(=O)CN(C)CCc3ccc(OC)c(OC)c3)c2c1`, with -70.3%.

Consider `CCC(CC)NC(=O)C1CCN(S(=O)(=O)c2cccs2)CC1`, for which the “hERG current change (%, negative = inhibition) at 10uM” value is given as 1.92%. Then `O=C(CN1CCN(Cc2ccc(Cl)cc2)CC1)N/N=C/c1cccs1`, with -67.2%; and `O=C(CSc1nc2c(sc3ccccc32)c(=O)n1CCCN1CCCC1)NCc1ccccc1`, with -80.8%; and `N#C/C(=C\c1ccccc1[N+](=O)[O-])C(=O)NC1CCCCC1`, with -13.9%.

Take `CCOC(=O)N1CCN(C(=O)/C=C/c2ccc(OC)cc2)CC1`: the “hERG current change (%, negative = inhibition) at 10uM” value is recorded as -17.8%. The figure for `CCC(=O)N(C(=O)CC)N1CCN(c2ccncc2S(=O)(=O)N2CCCCC2)CC1` is -52.5%; for `COc1ccc([N+](=O)[O-])cc1C(=O)C(=O)c1ccccc1` it is 8.56%; for `O=C(Nc1cccc(S(=O)(=O)N2CCOCC2)c1)c1ccc2ccccc2n1` it is -1.59%. Then `Brc1ccc(-c2cn3c(n2)CCc2ccc4cccnc4c2-3)cc1`, with 12.5%; and `O=C(/C=C/Nc1ccc(S(=O)(=O)Nc2ncccn2)cc1)c1cccs1`, with 4.26%. Then `CC(=O)N1CCCN(Cc2cn(-c3cccc(C)c3)nc2-c2cccc(F)c2)CC1`, with -16.9%. Regarding `CN(C)C1(CNC(=O)CC(NC(=O)c2ccccc2Cl)c2ccccc2)CCCCC1` (stereo not drawn), the “hERG current change (%, negative = inhibition) at 10uM” value is reported as -31.3%. As to `Cc1ccc(S(=O)(=O)Cc2ccc(C(=O)N3CCCC3)o2)cc1`, the “hERG current change (%, negative = inhibition) at 10uM” value amounted to -6.89%. Consider `COc1cccc(C(=O)N2CCN(C3CCCCC3)CC2)c1.O=C(O)C(=O)O`, for which the “hERG current change (%, negative = inhibition) at 10uM” value is -13.5%. On to `CCN1C(=O)C2(C(C(=O)c3ccc(C)o3)=C(O)C(=O)N2CCCN2CCOCC2)c2ccccc21` (stereo not drawn), for which the “hERG current change (%, negative = inhibition) at 10uM” value is reported as 0.0517%. The figure for `O=C(COc1ccc2ccccc2c1)N1CCN(C2CCN(Cc3ccccc3)CC2)CC1` is -77.7%; for `COc1ccc(-n2cc(CNCCCn3ccnc3)c(-c3ccccc3Cl)n2)cc1` it is -44.9%. The figure for `COc1ccc(-n2cc(CNCCN3CCOC3=O)c(-c3ccccc3Cl)n2)cc1` is -18.5%.
